# Results: PubChem BioAssay (NCI)
# Several values for one entry are separate records, joined by “and”; a condition that tells them apart may be missing. Identical values can stand only once. This is part of a sample that, as a whole, favours compounds with a hit. Of some 83,000 tested, about 20% had one in any assay.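 The test compound was applied at a single concentration to cells in 96-well plates for 48 hours, and percent growth was recorded.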 Activity calls are given as the source filed them. How the source made its calls: active means growth percent below 10; inactive means the rest.
# Tested on: MCF7 breast
# Assay: NCI-60 one-dose screen, 48 h (100 = growth as untreated, 0 = no growth, -100 = all killed)
# Settings: 10 µM unless noted
row,SMILES,growth
1,Cc1ccc(/C=N/Nc2nncc3ccccc23)s1,19% [100 µM] (inactive) and 4.27% [100 µM] (active)
2,C/C=C1\NC(=O)[C@H]2CSSCCC=C[C@H](CC(=O)N[C@H](C(C)C)C(=O)N2)OC(=O)[C@H](C(C)C)NC1=O,-73.3% [0.1 µM] (active) and -95.5% [0.1 µM] (active)
3,CC(C)=CCc1c(OC(=O)c2c(C)cc(O)cc2O)cc(CO)c(CO)c1O,-58.6% [100 µM] (active) and -100% [100 µM] (active)
4,CC(C)C1OC(N)=C(C#N)C1(C#N)C#N (centres undefined),12.9% [100 µM] (inactive) and 2.2% [100 µM] (active)
5,CCCCCCSC[C@H](OC(C)=O)[C@@H](OC(C)=O)[C@@H](OC(C)=O)[C@@H](COC(C)=O)OC(C)=O,28.8% [100 µM] (inactive) and 79.7% [100 µM] (inactive)
6,O=C1NC(N/N=C\C(O)C(O)C(O)C(O)CO)=N/C1=C\c1ccc(Cl)cc1 (centres undefined),58.4% [100 µM] (inactive) and 13.9% [100 µM] (inactive)
7,COc1cc2c(c3c1c(=O)c1ccccc1n3C)C=C([N+](=O)[O-])C(C)(C)O2,9.29% [100 µM] (active) and -100% [100 µM] (active)
8,CC1OC(Oc2c(-c3cc(O)c(O)c(O)c3)oc3cc(O)cc(O)c3c2=O)C(O)C(O)C1O (centres undefined),77.9% [100 µM] (inactive) and -43.3% [100 µM] (active)
9,C=CC1=C(C)C2=NC1=CC1=NC(=C(CC)/C1=C\O)C=C1N=C3C(=C1C)C(=O)[C@H](C(=O)OC)C3=C1NC(=C2)[C@@H](C)[C@@H]1CCC(=O)O,16.5% [100 µM] (inactive) and 5.87% [100 µM] (active)
